{
  "source": "the supplement of paper PMC8728848",
  "binders": {"B1": {"name": "AAL (Agrocybe aegerita), Q6WY08 (protein)", "chain": "MQGVNIYNISAGTSVDLAAPVTTGDIVTFFSSALNLNAGAGNPNNTTLNLFAENGAYLLHIAHRLQENVIIFNSRQPDGPWLVEQRVSDVANQFAGIDGKAMVTVFDHGDKYQVVINEKTVIQYTKQISGLTLSLSYNATEETSIFSTVVEAVTYTGLALEHHHHHH"}},
  "test_in_all_cases": "glycan array binding signal (z-score within array); higher = stronger binding",
  "settings_in_all_cases": "glycan notation: IUPAC condensed, linker removed; mutation: F63H",
  "key": {"[1]": {"target": "Gal(b1-6)Gal", "summary_of_the_method": "(§1)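 Negative Z-scores can be read as non-binding. The Z-score is calculated within each array and then averaged across arrays of one protein sequence at different concentrations or buffers and across linkers. Arrays, 3228 in all, were curated from the Consortium for Functional Glycomics database and kept only where the protein sequence was available.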"}, "[2]": {"target": "Gal3S(b1-3)GlcNAc", "summary_of_the_method": "as §1"}, "[3]": {"target": "Gal3S(b1-3)[Fuc(a1-4)]GlcNAc", "summary_of_the_method": "as §1"}, "[4]": {"target": "Gal4S(b1-4)GlcNAc", "summary_of_the_method": "as §1"}, "[5]": {"target": "GalNAc(b1-3)GlcNAc", "summary_of_the_method": "as §1"}, "[6]": {"target": "Glc(a1-6)Glc(a1-6)Glc(a1-6)Glc", "summary_of_the_method": "as §1"}, "[7]": {"target": "GlcA(b1-6)Gal", "summary_of_the_method": "as §1"}, "[8]": {"target": "GlcA3S(b1-3)Gal(b1-4)GlcNAc(b1-2)Man", "summary_of_the_method": "as §1"}, "[9]": {"target": "GlcA3S(b1-3)Gal(b1-4)GlcNAc(b1-3)Gal(b1-4)Glc", "summary_of_the_method": "as §1"}, "[10]": {"target": "GlcNAc(a1-4)Gal(b1-4)GlcNAc(b1-3)Gal(b1-4)GlcNAc", "summary_of_the_method": "as §1"}, "[11]": {"target": "GlcNAc(b1-2)Man(a1-3)[GlcNAc(b1-4)][GlcNAc(b1-2)Man(a1-6)]Man(b1-4)GlcNAc(b1-4)[Fuc(a1-6)]GlcNAc", "summary_of_the_method": "as §1"}, "[12]": {"target": "GlcNAc(b1-3)Gal(b1-4)Glc", "summary_of_the_method": "as §1"}, "[13]": {"target": "GlcNAc(b1-3)Gal(b1-4)GlcNAc(b1-3)Gal(b1-4)GlcNAc(b1-2)[GlcNAc(b1-3)Gal(b1-4)GlcNAc(b1-3)Gal(b1-4)GlcNAc(b1-6)]Man(a1-6)[GlcNAc(b1-3)Gal(b1-4)GlcNAc(b1-3)Gal(b1-4)GlcNAc(b1-2)Man(a1-3)]Man(b1-4)GlcNAc(b1-4)[Fuc(a1-6)]GlcNAc", "summary_of_the_method": "as §1"}, "[14]": {"target": "GlcNAc(b1-3)Gal(b1-4)GlcNAc(b1-3)Gal(b1-4)GlcNAc(b1-3)Gal(b1-4)GlcNAc(b1-2)Man(a1-3)[GlcNAc(b1-3)Gal(b1-4)GlcNAc(b1-3)Gal(b1-4)GlcNAc(b1-3)Gal(b1-4)GlcNAc(b1-2)Man(a1-6)]Man(b1-4)GlcNAc(b1-4)[Fuc(a1-6)]GlcNAc", "summary_of_the_method": "as §1"}, "[15]": {"target": "GlcNAc(b1-3)Gal(b1-4)GlcNAc(b1-3)Gal(b1-4)GlcNAc(b1-3)Gal(b1-4)GlcNAc(b1-3)Gal(b1-4)GlcNAc(b1-2)[GlcNAc(b1-3)Gal(b1-4)GlcNAc(b1-3)Gal(b1-4)GlcNAc(b1-3)Gal(b1-4)GlcNAc(b1-3)Gal(b1-4)GlcNAc(b1-6)]Man(a1-6)[GlcNAc(b1-3)Gal(b1-4)GlcNAc(b1-3)Gal(b1-4)GlcNAc(b1-3)Gal(b1-4)GlcNAc(b1-3)Gal(b1-4)GlcNAc(b1-2)Man(a1-3)]Man(b1-4)GlcNAc(b1-4)[Fuc(a1-6)]GlcNAc", "summary_of_the_method": "as §1"}, "[16]": {"target": "GlcNAc(b1-3)Gal(b1-4)GlcNAc(b1-3)[GlcNAc(b1-3)Gal(b1-4)GlcNAc(b1-3)]GalNAc", "summary_of_the_method": "as §1"}, "[17]": {"target": "GlcNAc(b1-3)Man", "summary_of_the_method": "as §1"}, "[18]": {"target": "GlcNAc(b1-3)[GlcNAc(b1-4)][GlcNAc(b1-6)]GlcNAc", "summary_of_the_method": "as §1"}, "[19]": {"target": "GlcNAc(b1-3)[GlcNAc(b1-6)]GalNAc", "summary_of_the_method": "as §1"}, "[20]": {"target": "Kdn(a2-3)Gal(b1-3)GlcNAc", "summary_of_the_method": "as §1"}, "[21]": {"target": "Man(a1-2)Man(a1-2)Man(a1-6)[Man(a1-3)]Man", "summary_of_the_method": "as §1"}, "[22]": {"target": "Man(a1-2)Man(a1-3)Man", "summary_of_the_method": "as §1"}, "[23]": {"target": "Neu5Ac(a2-3)Gal(b1-3)GalNAc(b1-4)Gal(b1-4)Glc", "summary_of_the_method": "as §1"}, "[24]": {"target": "Neu5Ac(a2-3)Gal(b1-3)GlcNAc", "summary_of_the_method": "as §1"}, "[25]": {"target": "Neu5Ac(a2-3)Gal(b1-3)[Fuc(a1-4)]GlcNAc(b1-3)Gal(b1-4)[Fuc(a1-3)]GlcNAc", "summary_of_the_method": "as §1"}, "[26]": {"target": "Neu5Ac(a2-3)Gal(b1-3)[GlcNAc(b1-6)]GalNAc", "summary_of_the_method": "as §1"}, "[27]": {"target": "Neu5Ac(a2-3)Gal(b1-4)GlcNAc(b1-2)[Neu5Ac(a2-3)Gal(b1-4)GlcNAc(b1-4)]Man(a1-3)[GlcNAc(b1-4)][Neu5Ac(a2-3)Gal(b1-4)GlcNAc(b1-4)Man(a1-6)]Man(b1-4)GlcNAc(b1-4)GlcNAc", "summary_of_the_method": "as §1"}, "[28]": {"target": "Neu5Ac(a2-3)Gal(b1-4)GlcNAc(b1-2)[Neu5Ac(a2-3)Gal(b1-4)GlcNAc(b1-6)]Man(a1-6)[Neu5Ac(a2-3)Gal(b1-4)GlcNAc(b1-2)Man(a1-3)][GlcNAc(b1-4)]Man(b1-4)GlcNAc(b1-4)GlcNAc", "summary_of_the_method": "as §1"}, "[29]": {"target": "Neu5Ac(a2-3)Gal(b1-4)GlcNAc(b1-6)[Gal(b1-3)]GalNAc", "summary_of_the_method": "as §1"}, "[30]": {"target": "Neu5Ac(a2-6)Gal(b1-4)GlcNAc(b1-2)Man(a1-3)[GlcNAc(b1-2)Man(a1-6)]Man(b1-4)GlcNAc(b1-4)GlcNAc", "summary_of_the_method": "as §1"}},
  "note": "About 410 targets per protein were measured; listed, in parts, are those with the strongest signals and a random draw of the rest.",
  "data": [
    {"binder": "B1", "values": [
      {"measurement": "glycan array binding signal (z-score)", "setting": "[1]", "result": -0.264},
      {"measurement": "glycan array binding signal (z-score)", "setting": "[2]", "result": -0.185},
      {"measurement": "glycan array binding signal (z-score)", "setting": "[3]", "result": -0.366},
      {"measurement": "glycan array binding signal (z-score)", "setting": "[4]", "result": -0.569},
      {"measurement": "glycan array binding signal (z-score)", "setting": "[5]", "result": -0.08},
      {"measurement": "glycan array binding signal (z-score)", "setting": "[6]", "result": -0.408},
      {"measurement": "glycan array binding signal (z-score)", "setting": "[7]", "result": 0.43},
      {"measurement": "glycan array binding signal (z-score)", "setting": "[8]", "result": 14.9},
      {"measurement": "glycan array binding signal (z-score)", "setting": "[9]", "result": 12.7},
      {"measurement": "glycan array binding signal (z-score)", "setting": "[10]", "result": -0.067},
      {"measurement": "glycan array binding signal (z-score)", "setting": "[11]", "result": -0.109},
      {"measurement": "glycan array binding signal (z-score)", "setting": "[12]", "result": 1.42},
      {"measurement": "glycan array binding signal (z-score)", "setting": "[13]", "result": 0.909},
      {"measurement": "glycan array binding signal (z-score)", "setting": "[14]", "result": 0.906},
      {"measurement": "glycan array binding signal (z-score)", "setting": "[15]", "result": 0.818},
      {"measurement": "glycan array binding signal (z-score)", "setting": "[16]", "result": 0.58},
      {"measurement": "glycan array binding signal (z-score)", "setting": "[17]", "result": -0.511},
      {"measurement": "glycan array binding signal (z-score)", "setting": "[18]", "result": -0.568},
      {"measurement": "glycan array binding signal (z-score)", "setting": "[19]", "result": -0.374},
      {"measurement": "glycan array binding signal (z-score)", "setting": "[20]", "result": -0.066},
      {"measurement": "glycan array binding signal (z-score)", "setting": "[21]", "result": -0.576},
      {"measurement": "glycan array binding signal (z-score)", "setting": "[22]", "result": -0.172},
      {"measurement": "glycan array binding signal (z-score)", "setting": "[23]", "result": 0.045},
      {"measurement": "glycan array binding signal (z-score)", "setting": "[24]", "result": -0.26},
      {"measurement": "glycan array binding signal (z-score)", "setting": "[25]", "result": -0.137},
      {"measurement": "glycan array binding signal (z-score)", "setting": "[26]", "result": 0.214},
      {"measurement": "glycan array binding signal (z-score)", "setting": "[27]", "result": -0.283},
      {"measurement": "glycan array binding signal (z-score)", "setting": "[28]", "result": 1.54},
      {"measurement": "glycan array binding signal (z-score)", "setting": "[29]", "result": 0.404},
      {"measurement": "glycan array binding signal (z-score)", "setting": "[30]", "result": -0.73}
    ]}
  ]
}
